KDM5B inhibitor – Primary screen for KDM5B Histone Demethylases FDH-coupled qHTS | Potency, µM (series often up to 57.7 µM), usual class: inhibitors | Lysine-specific demethylase 5B (Homo sapiens), Q9UGL1 | KDM5B demethylase, FDH-coupled NADH fluorescence (FDH is formaldehyde dehydrogenase) | actives 2.6% (n = 220,000); active = well fitted inhibition curve with a large enough effect; note: nearly all actives have a fitted effect of over 70% in size
Target sequence (Q9UGL1 whole entry, looked up): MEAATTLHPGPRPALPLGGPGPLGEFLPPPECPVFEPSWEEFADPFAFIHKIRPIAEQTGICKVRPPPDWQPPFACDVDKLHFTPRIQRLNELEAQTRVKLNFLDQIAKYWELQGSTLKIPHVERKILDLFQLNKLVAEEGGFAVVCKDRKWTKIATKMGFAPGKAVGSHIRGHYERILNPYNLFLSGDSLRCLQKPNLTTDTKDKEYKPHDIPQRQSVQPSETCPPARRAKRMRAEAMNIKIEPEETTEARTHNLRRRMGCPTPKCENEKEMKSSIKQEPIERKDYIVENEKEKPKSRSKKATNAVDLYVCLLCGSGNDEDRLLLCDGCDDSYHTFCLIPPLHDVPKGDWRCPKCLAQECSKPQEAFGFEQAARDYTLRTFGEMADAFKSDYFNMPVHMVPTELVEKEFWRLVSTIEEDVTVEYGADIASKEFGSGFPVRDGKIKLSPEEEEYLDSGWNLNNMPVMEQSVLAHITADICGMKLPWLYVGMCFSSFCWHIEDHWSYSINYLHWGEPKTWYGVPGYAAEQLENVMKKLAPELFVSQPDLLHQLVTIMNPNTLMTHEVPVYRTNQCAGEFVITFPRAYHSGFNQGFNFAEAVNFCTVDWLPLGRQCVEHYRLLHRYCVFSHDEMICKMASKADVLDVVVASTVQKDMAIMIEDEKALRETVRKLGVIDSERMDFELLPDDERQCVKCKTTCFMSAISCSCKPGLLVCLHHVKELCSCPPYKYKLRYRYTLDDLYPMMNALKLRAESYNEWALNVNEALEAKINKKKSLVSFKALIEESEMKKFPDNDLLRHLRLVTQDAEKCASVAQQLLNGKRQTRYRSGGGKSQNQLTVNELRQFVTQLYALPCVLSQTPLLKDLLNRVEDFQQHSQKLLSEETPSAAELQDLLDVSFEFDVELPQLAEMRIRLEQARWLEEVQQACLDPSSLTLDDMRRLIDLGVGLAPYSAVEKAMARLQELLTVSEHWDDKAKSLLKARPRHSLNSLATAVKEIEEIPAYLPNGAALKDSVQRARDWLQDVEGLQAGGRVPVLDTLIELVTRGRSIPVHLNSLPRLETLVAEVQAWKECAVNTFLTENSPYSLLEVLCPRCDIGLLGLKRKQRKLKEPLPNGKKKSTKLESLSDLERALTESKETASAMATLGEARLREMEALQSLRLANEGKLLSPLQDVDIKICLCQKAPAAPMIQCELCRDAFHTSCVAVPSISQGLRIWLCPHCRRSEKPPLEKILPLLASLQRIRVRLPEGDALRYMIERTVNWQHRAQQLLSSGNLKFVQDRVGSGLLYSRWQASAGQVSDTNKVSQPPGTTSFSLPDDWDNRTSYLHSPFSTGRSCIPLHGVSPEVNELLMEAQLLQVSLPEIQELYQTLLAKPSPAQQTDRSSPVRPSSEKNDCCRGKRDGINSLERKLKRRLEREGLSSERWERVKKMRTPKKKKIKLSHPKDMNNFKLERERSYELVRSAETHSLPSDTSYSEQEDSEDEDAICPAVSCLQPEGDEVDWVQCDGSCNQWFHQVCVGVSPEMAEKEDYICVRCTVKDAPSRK
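Measured: NADH fluorescence change, 30 min, RT. System: KDM5BΔAP 200 nM final, H3K4me3 peptide, α-KG, Fe(II), ascorbate, NAD⁺ plus FDH, pH 7.5 HEPES. Compounds: titrated, 10 min pre-incubation with enzyme.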
Each line names hits and unclear results; the compound was inactive in the other large screens. The full list was thinned out, with hits kept by preference.

O=C(NCc1nnc2ccc(-c3ccc(Cl)cc3)nn12)c1ccc(Cl)s1	KDM5B inhibitor 5.01µM
COc1ccc(C(=O)NCCc2ccccc2F)cc1OC1CCN(C(C)=O)CC1	none
NC(=O)Cc1ccc2c(c1)OCCCO2	none
CCn1cnnc1-c1nn(C)c2c1CN(C(=O)c1n[nH]c(=O)c3ccccc13)CC2	none
COc1cc(OC)c(-c2cc(C(=O)NCc3ccc(F)cc3)c3c(-c4ccccc4)[nH]nc3n2)cc1OC	none
CC(C)NC(=O)NC(C)c1cccc(Cl)c1 (centres undefined)	none
Cc1nc(C2CC2)ncc1C(=O)O	none
COc1ccc(-c2nc3nccc(-c4ccco4)n3n2)c(OC)c1	KDM5B inhibitor 22.4µM
N#Cc1c(SCC(=O)NCc2ccccc2)nc2c(c1C(F)(F)F)CCCC2	none
CC[C@H]1CN(C(=O)Nc2cccc(OC)c2)CC[C@H]1CC(=O)O	none
CC(=O)NC(C(=O)NCc1ccccc1)C1CCCC1 (centres undefined)	none
CCCn1nc(C(=O)OCc2cccc(Cl)c2)c2ccccc2c1=O	none
CC(C)Cc1ccc(C(C)C(=O)NC(Cc2ccccc2)C(N)=O)cc1 (centres undefined)	none
CCC[C@@H]1CN(C(=O)C2(c3ccc(F)cc3)CCOCC2)C[C@H]1N(C)C	none
O=C1CC(c2noc(-c3ccccc3OC(F)(F)F)n2)CN1C1CCCCC1 (centres undefined)	none
COc1ccc(-c2cn(C)c(=O)n3cc(CN4CC[S+](=O)([O-])CC4)nc23)cc1OC	KDM5B inhibitor 35.5µM
COC(=O)C1(NC(=O)CCNC(=O)C2CCCC2)CCC(C)CC1 (centres undefined)	none
COCCNC(=O)CCCN1C(=O)COc2ccc(C(=O)COc3ccc(Cl)c(C)c3)cc21	none
CSc1ccc(C(C)NC(=O)C2CC=CCC2)cc1 (centres undefined)	none
CN(CCOc1ccccc1F)c1nc(-c2cccnc2)nc2ccccc12	none
COc1ccc(CCC(=O)Nc2nc(C)c(C(C)=O)s2)cc1OC	none
O=C(CCc1ccsc1)NCC1CCCC1	none
CCOc1ccccc1NC(=O)C(C)Nc1ccc2c(c1)CCN2C(C)=O (centres undefined)	none
O=C(NCC1CCCO1)c1cc2n(n1)CC(c1ccc(Br)cc1)OC2 (centres undefined)	none
O/N=C/c1ccc(OCc2ccc(Br)cc2)cc1	none
O=C(Nc1ccc(F)c(F)c1)c1cc2n(n1)CC(c1ccc(Cl)cc1)OC2 (centres undefined)	none
CN(C)C(=O)N1CCCn2nc(CNC(=O)c3sccc3N)cc2C1	KDM5B inhibitor 35µM
C=C(C)COc1ccc2c(C)c(CC(=O)Nc3ccc4c(c3)OCCO4)c(=O)oc2c1	none
CCCCNC(=O)CC(c1ccccc1)c1ccccc1	none
COc1ccc(C(=O)Nc2ccc(-c3noc([C@@H]4CCCN4CC4CCCCC4)n3)cn2)cc1	KDM5B inhibitor 31.6µM
Cc1ncsc1CN1CCCCCCNC(=O)[C@@H]2C[C@@H](C(=O)N3CCc4ccccc4C3)C[C@@H]21	none
Cc1ccc(NS(=O)(=O)c2cc(-c3ccno3)oc2C)c(C)c1	none
CCOc1ccc2c(c1)C=C(C(=O)NCC(F)(F)F)CO2	none
COc1ccc(-c2cn(C)c(=O)n3cc(CN4CCNC(=O)C4)nc23)cc1	KDM5B inhibitor 28.2µM
Cc1nc2cc(F)ccc2cc1C(=O)N1CCN(c2ccccc2F)CC1	none
CC(=O)c1cccc(NC(=O)CSc2nc(-c3ccccc3C)nc3cc(=O)[nH]n23)c1	none
O=C(Cn1ccn2nc(-c3ccccc3)c(CO)c2c1=O)Nc1cccc(Br)c1	none
CN(C)C[C@@H]1CN(S(C)(=O)=O)C[C@H]1NC(=O)c1ccnn1C	none
O=C1NCCCc2[nH]c(-c3cnn(-c4cccc(F)c4)c3)nc21	KDM5B inhibitor 28µM
C=CCNC(=O)c1cnn2c1CN(C(=O)c1cccnc1)CC2	none
O=C(NCC(=O)N1CCc2ccccc2C1)C1CCC(CNS(=O)(=O)c2ccc(F)cc2)CC1 (centres undefined)	none
Fc1cccc(-c2cnc(Nc3ccc(N4CCOCC4)cc3)c3c2CCO3)c1	KDM5B inhibitor 31.6µM
Cc1cccc(-c2noc(-c3cccc(F)c3)n2)c1	none
CO[C@H]1C(=O)N(C(C)C)[C@H]1C1CCN(C(=O)NC2CCCCC2)CC1	none
Cc1cc(C)n2nc(C(=O)OC(C)C(=O)c3c(C)[nH]c4ccccc34)nc2n1 (centres undefined)	none
O=C1C(Cl)=C(NCc2cccnc2)C(=O)c2ccccc21	none
O=C(COC(=O)c1c[nH]c2ccccc12)NC(c1ccccc1)c1ccccc1	none
C[C@@]1(O)CCN(Cc2ccc3c4c(cccc24)C(=O)OC3)C[C@@H]1O	KDM5B inhibitor 28µM
Cc1cc(C)c2nc(SCC(=O)N(C)C)cc(C)c2c1	none
CCn1c(CO)nnc1C1CC(NC(=O)c2nn(C)c(C)c2Cl)C1 (centres undefined)	none
Cc1cc(C)n(C(=O)c2ccc(C)c(S(=O)(=O)N3CCCCCC3)c2)n1	none
CN(C)C[C@@H]1CN(c2ncccn2)C[C@H]1NC(=O)c1cnccn1	KDM5B inhibitor 25.1µM
CN(C)C(=O)c1ccc(-c2cnc3[nH]cc(CC(=O)N4CCOCC4)c3c2)cc1	none
COc1ccc(CNC(=O)c2cc(-c3ccc(F)cc3)cc3ncn(C)c23)cc1OC	none
CC(C)(C)n1ncc2c1NC(=O)CC21C(=O)Nc2cccc(Cl)c21 (centres undefined)	none
N#Cc1ccc(OC(=O)c2occc2COc2ccccc2)cc1	none
O=C(NCCc1ccc(Cl)cc1)c1nc2sccn2c1Br	none
Cc1cc(N(C)C)n2nc(Cc3ccc(Cl)cc3)nc2n1	none
Cc1ccc(F)c(C(CC(=O)NCc2ccco2)c2c[nH]c3ccc([N+](=O)[O-])cc23)c1 (centres undefined)	none
CCC(O)C(=O)N1CCC(c2[nH]ncc2-c2cccc(OC)c2)CC1 (centres undefined)	none
COc1ccc(C23CC4CC(CC(C(=O)N(C)Cc5ccc(OC)c(OC)c5)(C4)C2)C3)cc1	none
CCOCCn1c(N2CCN(Cc3ccc(Cl)cc3)CC2)nc2c1c(=O)[nH]c(=O)n2C	none
COCC(=O)Nc1ccc(-c2noc([C@@H]3CCCN3Cc3cccc(C#N)c3)n2)cn1	none
CCC(C)NC(=O)C(C)NC(=O)NCc1ccc(C(F)(F)F)cc1 (centres undefined)	none
Cc1ccc(OCC(=O)Nc2ccc3oc(-c4ccccc4)nc3c2)cc1C	none
O=C(Cn1cnc(S(=O)(=O)N2CCc3ccccc32)c1)NC1CCCCCC1	none
COCCNC(=O)c1cc(-c2ccccc2F)cc2c1OCCN2Cc1cccnc1	KDM5B inhibitor 32µM
Cc1ccc(NC(=S)NCC(C)(C)N2CCCCC2)cc1Cl	none
CC(C)(C)N1CC(c2nc3ccccc3n2Cc2cccc3ccccc23)CC1=O (centres undefined)	none
Cn1cnc2c1c(=O)n(CC(=O)Nc1ccccc1Oc1ccccc1Cl)c(=O)n2C	none
CN1CCCN(C(=O)CCC[C@H]2NC[C@@H]3C[C@H]2CN(Cc2ccccc2)C3)CC1	none
Cc1ccc2c(C(=O)Nc3ccc(Cl)nc3)cnn2c1	KDM5B inhibitor 39.8µM
O=C(c1[nH]c2ccccc2c1Cl)N(Cc1ccccc1)Cc1ccco1	none
CCCc1ccc(NC(=O)c2n[nH]c(=O)c3ccccc23)cc1	none
COCCNC(=O)c1ccc2c(c1)N(C)C(CC(=O)NC(C)C)CO2 (centres undefined)	KDM5B inhibitor 20µM
Cc1cccc(CNC(=O)c2cc(NC(=O)C(C)C)cc3nc(C)ccc23)c1	KDM5B inhibitor 12.6µM
CN(C)C[C@@H]1CN(c2ncccn2)C[C@H]1NC(=O)c1ccc2[nH]ccc2c1	KDM5B inhibitor 31.6µM
